Assay results reported in the supplement of paper PMC8728848.
About 410 targets per protein were measured; listed, in parts, are those with the strongest signals and a random draw of the rest.

How the values were obtained:
Assay in all cases: glycan array binding signal (z-score within array); higher = stronger binding
Conditions in all cases: glycan notation: IUPAC condensed, linker removed
[1] = molecular target: Fuc(a1-2)Gal(b1-3)GlcNAc(b1-2)Man(a1-3)[Fuc(a1-2)Gal(b1-3)GlcNAc(b1-2)Man(a1-6)]Man(b1-4)GlcNAc(b1-4)[Fuc(a1-6)]GlcNAc
In short: (§1)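 Glycan array data were curated from 3228 arrays in the Consortium for Functional Glycomics database and kept only where the protein sequence was available. Glycan names were converted to IUPAC-condensed notation, and columns mapping to the same glycan were averaged. The binding signal is a within-array Z-score, averaged across arrays of the same protein sequence at different concentrations or buffers and across linkers. Negative Z-scores can be read as non-binding.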

[2] = molecular target: Fuc(a1-2)Gal(b1-3)GlcNAc(b1-3)[Gal(b1-4)GlcNAc(b1-6)]Gal(b1-4)Glc
In short: as §1

[3] = molecular target: Fuc(a1-2)Gal(b1-3)[Fuc(a1-4)]GlcNAc
In short: as §1

[4] = molecular target: Fuc(a1-2)Gal(b1-3)[Fuc(a1-4)]GlcNAc(b1-2)Man(a1-3)[Fuc(a1-2)Gal(b1-3)[Fuc(a1-4)]GlcNAc(b1-2)Man(a1-3)]Man(b1-4)GlcNAc(b1-4)GlcNAc
In short: as §1

[5] = molecular target: Fuc(a1-2)Gal(b1-4)GlcNAc(b1-6)GalNAc
In short: as §1

[6] = molecular target: Fuc(a1-2)Gal3S(b1-4)GlcNAc
In short: as §1

[7] = molecular target: Fuc(a1-2)[Gal(a1-3)]Gal(b1-3)GalNAc(b1-3)Gal(a1-4)Gal(b1-4)Glc
In short: as §1

[8] = molecular target: Fuc(a1-2)[Gal(a1-3)]Gal(b1-3)GlcNAc
In short: as §1

[9] = molecular target: Fuc(a1-2)[Gal(a1-3)]Gal(b1-3)GlcNAc(b1-6)GalNAc
In short: as §1

[10] = molecular target: Fuc(a1-2)[Gal(a1-3)]Gal(b1-4)[Fuc(a1-3)]GlcNAc(b1-3)GalNAc
In short: as §1

[11] = molecular target: Fuc(a1-3)[Gal(b1-4)]GlcNAc(b1-2)Man(a1-3)[Fuc(a1-3)[Gal(b1-4)]GlcNAc(b1-2)Man(a1-6)]Man(b1-4)GlcNAc(b1-4)GlcNAc
In short: as §1

[12] = molecular target: Fuc(a1-3)[Gal(b1-4)]GlcNAc(b1-3)Gal(b1-4)[Fuc(a1-3)]GlcNAc
In short: as §1

[13] = molecular target: Fuc(a1-3)[Gal(b1-4)]GlcNAc(b1-6)GalNAc
In short: as §1

[14] = molecular target: Fuc(a1-3)[Gal(b1-4)]GlcNAc6S
In short: as §1

[15] = molecular target: Gal(a1-3)Gal(b1-3)GlcNAc(b1-6)GalNAc
In short: as §1

[16] = molecular target: Gal(a1-3)Gal(b1-4)GlcNAc(b1-2)Man(a1-3)[Gal(a1-3)Gal(b1-4)GlcNAc(b1-2)Man(a1-6)]Man(b1-4)GlcNAc(b1-4)GlcNAc
In short: as §1

[17] = molecular target: Gal(b1-3)GlcNAc(b1-2)Man(a1-3)[Gal(b1-3)GlcNAc(b1-2)Man(a1-6)]Man(b1-4)GlcNAc(b1-4)GlcNAc
In short: as §1

[18] = molecular target: Gal(b1-3)GlcNAc(b1-2)Man(a1-3)[Gal(b1-3)GlcNAc(b1-2)Man(a1-6)]Man(b1-4)GlcNAc(b1-4)[Fuc(a1-6)]GlcNAc
In short: as §1

[19] = molecular target: Gal(b1-3)GlcNAc(b1-3)Gal(b1-4)GlcNAc
In short: as §1

[20] = molecular target: Gal(b1-3)GlcNAc(b1-3)Gal(b1-4)GlcNAc(b1-2)Man(a1-3)[Gal(b1-3)GlcNAc(b1-3)Gal(b1-4)GlcNAc(b1-2)Man(a1-6)]Man(b1-4)GlcNAc(b1-4)GlcNAc
In short: as §1

[21] = molecular target: Gal(b1-3)GlcNAc(b1-6)Gal(b1-4)GlcNAc
In short: as §1

[22] = molecular target: Gal(b1-3)GlcNAc(b1-6)[Gal(b1-3)]GalNAc
In short: as §1

[23] = molecular target: Gal(b1-3)[Fuc(a1-4)]GlcNAc(b1-6)GalNAc
In short: as §1

[24] = molecular target: Gal(b1-4)GlcNAc(b1-3)Gal(b1-3)GalNAc
In short: as §1

[25] = molecular target: Gal(b1-4)GlcNAc(b1-3)Gal(b1-4)GlcNAc(b1-2)Man(a1-3)[Gal(b1-4)GlcNAc(b1-3)Gal(b1-4)GlcNAc(b1-2)Man(a1-6)]Man(b1-4)GlcNAc(b1-4)GlcNAc
In short: as §1

[26] = molecular target: Gal(b1-4)GlcNAc(b1-3)Gal(b1-4)GlcNAc(b1-2)Man(a1-3)[Gal(b1-4)GlcNAc(b1-3)Gal(b1-4)GlcNAc(b1-2)Man(a1-6)]Man(b1-4)GlcNAc(b1-4)[Fuc(a1-6)]GlcNAc
In short: as §1

B1: PX9937B-bvu-524-33-524 (Bacteroides vulgatus) (protein)
chain: GTAYWKNPDQFTAFNTGLHALLREKSYNFFLLGEPRADIYGDNPIGGEASQGMERLPFNTINKENVGISNYGDMYKIINQINQMIAKTTETTILTEATQNYYLGEAYGMRAYLYFHLLRSWGDVVLYLDYTEGQNLDLSNITKGVSPATEVMEQIKKDIQASENAFGSDYSFKLGRHFWSAAATQMLKGEAYLWSGRQMNGGNSDYTIAKNAFENVKKADVGLVTSSFKDIFSFENKKNKEMIFTIHNGKDEYEMWGGYYRMRLIPAQDKMVKIYCDENGNSFVGTPDAQLNGLTQLQVRREFYFKGFRNNDTRWTTSLKAVYKKDAQGVVSYFGPITYKFQGTMLEGGSTRSFLDDFPIYRYADCLLQLAMAKVLLGEDPTEEINAVRERAYGSKYFNEHKAEIAYPNDNDPEFYTDNKWMKPDNAGALEAILKERLREFMFEGKRWYDIRLLGWDYVHQYSSAEQSRLLWPIDAGTLTNNSALKQTPGYE
[1]
  glycan array binding signal (z-score): -0.232
[2]
  glycan array binding signal (z-score): -0.284
[3]
  glycan array binding signal (z-score): -0.457
[4]
  glycan array binding signal (z-score): -0.154
[5]
  glycan array binding signal (z-score): -0.136
[6]
  glycan array binding signal (z-score): -0.476
[7]
  glycan array binding signal (z-score): 0.046
[8]
  glycan array binding signal (z-score): -0.275
[9]
  glycan array binding signal (z-score): -0.124
[10]
  glycan array binding signal (z-score): -0.416
[11]
  glycan array binding signal (z-score): 1.23
[12]
  glycan array binding signal (z-score): -0.277
[13]
  glycan array binding signal (z-score): 2.69
[14]
  glycan array binding signal (z-score): 0.219
[15]
  glycan array binding signal (z-score): 6.13
[16]
  glycan array binding signal (z-score): 2.91
[17]
  glycan array binding signal (z-score): -0.057
[18]
  glycan array binding signal (z-score): 0.088
[19]
  glycan array binding signal (z-score): -0.228
[20]
  glycan array binding signal (z-score): 12.8
[21]
  glycan array binding signal (z-score): -0.085
[22]
  glycan array binding signal (z-score): 7.68
[23]
  glycan array binding signal (z-score): -0.019
[24]
  glycan array binding signal (z-score): -0.08
[25]
  glycan array binding signal (z-score): 2.05
[26]
  glycan array binding signal (z-score): 1.48
